The source of these data is PubChem BioAssay (NCI).

The panel holds about 83,000 compounds, 20% with a hit somewhere; the sample as a whole holds those more often.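 Step 1: grow cells in 96-well plates. Step 2: add test compound at a single concentration. Step 3: incubate 48 h. Step 4: record percent growth.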 A number with no mark means an inactive call. The source made the active and inactive calls. The calls were made as follows: active = growth percent below 10; inactive = the rest.

What all share (assay): NCI-60 one-dose screen, 48 h (100 = growth as untreated, 0 = no growth, -100 = all killed)
One test deals with HCT-15 colon. The following applies: 10 µM unless noted.
The subject of the next test is HT29 colon. As to conditions: 10 µM unless noted.
The next test has as its system SNB-75 CNS. As to conditions: 10 µM unless noted.
The next test concerns SNB-19 CNS. As to conditions: 10 µM unless noted.
The next test relates to PC-3 prostate. As to conditions: 10 µM unless noted.
A further test concerns SK-MEL-5 melanoma. As to conditions: 10 µM unless noted.
For another test, the system named is UACC-62 melanoma. The following applies: 10 µM unless noted.
Another test deals with LOX IMVI melanoma. The following applies: 10 µM unless noted.
A further test concerns SK-MEL-28 melanoma. As to conditions: 10 µM unless noted.
The test system of the next test is SK-MEL-2 melanoma. The following applies: 10 µM unless noted.
A further test deals with EKVX NSCLC. As to conditions: 10 µM.
The subject of a further test is SN12C renal. The following applies: 10 µM unless noted.
For the next test, the system named is UO-31 renal. The following applies: 10 µM unless noted.
The next test relates to TK-10 renal. As to conditions: 10 µM unless noted.
For another test, the system named is ACHN renal. As to conditions: 10 µM unless noted.
Another test concerns CAKI-1 renal. As to conditions: 10 µM unless noted.
For the next test, the system named is A498 renal. As to conditions: 10 µM unless noted.
The subject of the next test is CCRF-CEM leukemia. The following applies: 10 µM.
The subject of another test is MOLT-4 leukemia. The following applies: 10 µM unless noted.

Turning to `CCOC(=O)c1cc(C(=O)c2ccc(Br)cc2)n2cc(C)cc(C)c12`, the growth with HCT-15 colon was 95.5%; with HT29 colon, 82.3%; with SNB-75 CNS, 82.8%; in the test with SNB-19 CNS it was 87%; in the test on PC-3 prostate, 84.1%; in the test on SK-MEL-5 melanoma, 96.2%. Moreover, the growth in the test with UACC-62 melanoma is 89.3%; in the test on LOX IMVI melanoma, 92.3%; with SK-MEL-28 melanoma it was 98.5%; with SK-MEL-2 melanoma, 91.3%; in the test with EKVX NSCLC, 99.5%; with SN12C renal, 101%. The growth in the test with UO-31 renal was 86.8%; in the test with TK-10 renal it was 114%; in the test with ACHN renal it was 104%; in the test on CAKI-1 renal it was 82.1%; in the test with A498 renal, 78.4%; with CCRF-CEM leukemia, 83.9%. The growth in the test on MOLT-4 leukemia was 98.9%.

Turning to `CN(CCC#N)c1ccc(/C=C(\C#N)c2cccc(C(F)(F)F)c2)cc1`, the growth was 39.9% in the test on HCT-15 colon; 23.5% in the test on HT29 colon; 90.1% in the test on SNB-75 CNS; 79% in the test on SNB-19 CNS; 61.1% in the test on PC-3 prostate; 57.8% in the test on SK-MEL-5 melanoma. The growth in the test on UACC-62 melanoma is 55.3%; in the test on LOX IMVI melanoma, 63.2%; in the test with SK-MEL-28 melanoma, 71.9%; with SK-MEL-2 melanoma it was 51%; in the test on SN12C renal, 72.1%; in the test with UO-31 renal it was 53.4%. Moreover, the growth with TK-10 renal was 69.3%; in the test with ACHN renal it was 76.1%; in the test on CAKI-1 renal, 49.8%; in the test with A498 renal it was 74.1%; in the test on MOLT-4 leukemia, 53.8%.

For `CSc1nc(N)n2nccc2n1`, the growth was 108% in the test with HCT-15 colon; 102% in the test with HT29 colon; 78.5% in the test with SNB-75 CNS; 99.7% with SNB-19 CNS; 93.5% in the test on PC-3 prostate; 98.8% in the test on SK-MEL-5 melanoma. Further, the growth was 98.6% in the test on UACC-62 melanoma; 97.4% in the test on LOX IMVI melanoma; 98.5% with SK-MEL-28 melanoma; 115% in the test on SK-MEL-2 melanoma; 96.8% with SN12C renal; 65.4% in the test on UO-31 renal. In addition, the growth was 99.8% in the test with TK-10 renal; 112% in the test with ACHN renal; 70.6% in the test with CAKI-1 renal; 109% in the test on A498 renal; 98.9% with MOLT-4 leukemia.

Take `N=C(N)c1ccc(-c2ccc(-c3cc(Cl)cc(Cl)c3)s2)cc1`: the growth with HCT-15 colon was -85.9% (active); in the test with HT29 colon it was -38% (active); in the test on SNB-75 CNS, -90.6% (active); in the test on SNB-19 CNS it was -73.5% (active); in the test on PC-3 prostate, -81.6% (active); in the test on SK-MEL-5 melanoma, -93.7% (active). Further, the growth with UACC-62 melanoma is -80.4% (active); in the test on LOX IMVI melanoma, -78.6% (active); in the test on SK-MEL-28 melanoma, -86.4% (active); in the test on SK-MEL-2 melanoma it was -46.1% (active); in the test with EKVX NSCLC, -72% (active); in the test on SN12C renal it was -77% (active). Besides, the growth in the test with UO-31 renal was -77.5% (active); in the test with TK-10 renal it was -74.8% (active); in the test on ACHN renal it was -94.4% (active); in the test with CAKI-1 renal it was -90.2% (active); with A498 renal, -94.6% (active); in the test on CCRF-CEM leukemia, -67.1% (active). Moreover, the growth in the test with MOLT-4 leukemia was -50.3% (active).

Regarding `CCOC(=O)c1csc(-c2ccc(COC(=O)c3ccccc3)o2)n1`, the growth in the test on HCT-15 colon is 96%; with HT29 colon, 104%; with SNB-75 CNS, 92%; in the test with SNB-19 CNS, 97.5%; in the test with PC-3 prostate, 96.6%; in the test on SK-MEL-5 melanoma, 98.2%. The growth was 102% with UACC-62 melanoma; 110% with LOX IMVI melanoma; 101% with SK-MEL-28 melanoma; 107% with SK-MEL-2 melanoma; 96.1% with SN12C renal; 83.5% in the test with UO-31 renal. Further, the growth in the test with TK-10 renal is 107%; with ACHN renal, 95%; in the test on CAKI-1 renal it was 81.2%; in the test with A498 renal, 112%; in the test with MOLT-4 leukemia, 4.16% (active).

`Cc1ccc(OCCn2ccc(=O)n(CCOc3ccc(Cl)cc3C(=O)c3cc(C)cc(C)c3)c2=O)cc1`: the growth is 27.8% in the test with HCT-15 colon; 18.9% with HT29 colon; 33.5% with SNB-75 CNS; 57.5% in the test with SNB-19 CNS; 29.2% in the test with PC-3 prostate; 49.2% in the test with SK-MEL-5 melanoma. Besides, the growth with UACC-62 melanoma was 32.7%; with LOX IMVI melanoma, 47%; with SK-MEL-28 melanoma, 68.3%; in the test on SK-MEL-2 melanoma, 41.2%; in the test on EKVX NSCLC, 47%; in the test on SN12C renal, 62%. Also, the growth is 41.8% with UO-31 renal; 61.7% in the test with TK-10 renal; 60.6% in the test on ACHN renal; 47.6% in the test with CAKI-1 renal; 33.7% in the test with A498 renal; 25.7% with CCRF-CEM leukemia. Moreover, in the test with MOLT-4 leukemia, the growth is 19.2%.

Regarding `CN1NC(c2ccccc2)NN(C)C1=O`, the growth with HCT-15 colon was 96.6%; in the test on HT29 colon, 107%; with SNB-75 CNS, 77.8%; in the test with SNB-19 CNS, 97.2%; in the test on PC-3 prostate, 88.6%; with SK-MEL-5 melanoma it was 97.8%. The growth in the test on UACC-62 melanoma is 91.6%; with LOX IMVI melanoma, 92.5%; with SK-MEL-28 melanoma it was 107%; with SK-MEL-2 melanoma it was 110%; in the test with SN12C renal it was 98.4%; in the test with UO-31 renal, 67.8%. The growth with TK-10 renal was 114%; with ACHN renal it was 95.1%; with CAKI-1 renal it was 85.4%; with A498 renal, 119%.

For the molecule `CC(=O)C(CO)C(=O)Nc1ccccc1` (centres undefined), the growth in the test with HCT-15 colon is 98.8%; in the test on HT29 colon it was 101%; with SNB-75 CNS, 63.3%; with SNB-19 CNS, 101%; with PC-3 prostate, 102%; in the test on SK-MEL-5 melanoma, 103%. For the same molecule, the growth with UACC-62 melanoma was 98.2%; with LOX IMVI melanoma, 83.7%; in the test on SK-MEL-28 melanoma, 99.8%; in the test with SK-MEL-2 melanoma it was 90.4%; in the test with SN12C renal it was 101%; with UO-31 renal it was 106%. For the same molecule, the growth with ACHN renal was 93.3%; in the test with CAKI-1 renal, 94.8%; in the test on CCRF-CEM leukemia, 99.2%; in the test with MOLT-4 leukemia, 102%.

As to `O=C1Nc2ccccc2/C1=C/c1cn(CC(O)Cn2cc(/C=C3\C(=O)Nc4ccccc43)c3ccccc32)c2ccccc12` (centres undefined), the growth in the test with HCT-15 colon is -69.8% (active); in the test with HT29 colon, -20.2% (active); in the test on SNB-75 CNS, -95.9% (active); in the test on SNB-19 CNS, -43% (active); with PC-3 prostate, -86.3% (active); in the test with SK-MEL-5 melanoma, -80.2% (active). Besides, the growth with UACC-62 melanoma was -75.2% (active); in the test on LOX IMVI melanoma, -84.5% (active); in the test on SK-MEL-28 melanoma, -85% (active); in the test with SK-MEL-2 melanoma it was -57.6% (active); with EKVX NSCLC, -62.3% (active); in the test with SN12C renal it was -53.6% (active). In addition, the growth was -9.18% (active) with UO-31 renal; -15.1% (active) with TK-10 renal; -68.4% (active) with ACHN renal; 9.83% (active) with CAKI-1 renal; -73.2% (active) in the test with A498 renal; -30.6% (active) with CCRF-CEM leukemia. Besides, the growth in the test on MOLT-4 leukemia is -29.4% (active).
